Compound activity: PubChem, National Center for Advancing Translational Sciences (NCATS)
Vaccinia Venus: inhibitors of vaccinia virus (Venus reporter) | Vaccinia virus Venus reporter expression, fluorescence | Potency, µM (titrated, usually from 36.5 µM), for inactives: top-dose activity change, negative = inhibition, usual class: inhibitors | 0.46% of 330,000 active; calls by dose curve; tested in A549 cells; further: on the % scale 0 is the no-effect control and ±100 the full control effect; nearly all actives have a fitted effect of over 30% in size
AmpC no deterg: blocks E. coli AmpC beta-lactamase in detergent-free assay | 0.52% of 330,000 active | AmpC nitrocefin hydrolysis, absorbance 480 nm, 0.0001% Triton | P00811 | AID 485341 | Potency, µM (top dose mostly 57.1 µM), without a hit: top-dose activity change, negative = inhibition, usual class: inhibitors;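 further: plate controls were no compound for no effect and no enzyme for full effect; nearly all actives have a fitted effect of over 20% in size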
Target sequence (P00811 whole entry, looked up): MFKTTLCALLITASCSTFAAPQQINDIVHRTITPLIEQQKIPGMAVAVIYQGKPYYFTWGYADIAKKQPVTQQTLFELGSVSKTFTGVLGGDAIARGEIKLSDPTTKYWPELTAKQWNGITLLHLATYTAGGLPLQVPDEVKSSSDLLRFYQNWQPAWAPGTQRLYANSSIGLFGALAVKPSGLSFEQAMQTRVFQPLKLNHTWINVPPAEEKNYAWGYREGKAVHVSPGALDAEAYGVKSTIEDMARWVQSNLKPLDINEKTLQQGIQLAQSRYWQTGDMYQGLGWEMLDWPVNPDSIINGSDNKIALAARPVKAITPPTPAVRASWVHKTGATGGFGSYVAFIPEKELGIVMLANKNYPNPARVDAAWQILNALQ
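AmpC (5.3 nM in the dispensed reagent) in 20 mM phosphate pH 7.0 with 0.01% (detergent screen) or 0.0001% Triton X-100 was preincubated with compounds for 15 min at room temperature. Nitrocefin was then added from an 800 uM solution, and hydrolysis was followed at 480 nm.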
SARS PLpro yeast: SARS-CoV PLP inhibition in yeast. S. cerevisiae expressing SARS-CoV PLpro, growth rescue. Potency, µM (titrated, usually from 32.9 µM), inactives show top-dose activity, positive = growth rescue, actives largely listed as activators. 0.19% of 330,000 active; calls by dose curve; further: 0% is about no effect; nearly all actives have a fitted effect of over 55% in size
AmpC inh detg: blocks E. coli AmpC beta-lactamase in detergent assay. P00811. AmpC hydrolysis of nitrocefin, absorbance 480 nm, 0.01% Triton. Potency, µM (series often up to 114 µM), for the others: at the top dose activity change, negative = inhibition, hits mostly inhibitors. 0.041% of 370,000 active. AID 485294;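 further: 0% = no-compound wells and -100% = no-enzyme wells; nearly all actives have a fitted effect of over 25% in size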
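AmpC (5.3 nM in the dispensed reagent) in 20 mM phosphate pH 7.0 with 0.01% (detergent screen) or 0.0001% Triton X-100 was preincubated with compounds for 15 min at room temperature. Nitrocefin was then added from an 800 uM solution, and hydrolysis was followed at 480 nm.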
Vaccinia mCherry: vaccinia inhibition (mCherry reporter). Vaccinia virus mCherry reporter infection, fluorescence. AID 720579. 0.63% of 310,000 active. Potency, µM (top dose mostly 36.5 µM), for inactives: at the top dose activity change, negative = inhibition, actives largely listed as inhibitors; calls by dose curve; tested in A549 cells; further: on the % scale 0 is the no-effect control and ±100 the full control effect; nearly all actives have a fitted effect of over 35% in size
An asterisk follows results filed as active; i = inactive; u = inconclusive; x = no result shown. Compounds with a hit are over-represented: about 1.3% of the library has one in this group of screens. Unless noted, the call rests on the fitted dose curve; in most records, active means well fitted curve in the direction sought with a large enough effect; inconclusive means small, poorly fitted or top-dose-only effect, or another doubt; inactive means no such curve, though single readings can be large; an effect the other way counts as inactive or inconclusive. Potency means the concentration at half of the fitted maximal effect.

SMILES | Vaccinia Venus | AmpC no deterg | SARS PLpro yeast | AmpC inh detg | Vaccinia mCherry
O=C(Oc1ccccc1)c1cccnc1Oc1ccccc1 | x | -40% | -1% | 40µM* | x
CCOc1cccc(=NC2CCCCC2)c2c(C)n(C)c(C)c12 | u | 4% | 0% | -3% | 20µM*
CC(=O)NC(c1ccc(C(C)C)cc1)c1ccc2cccnc2c1O (configuration not stated) | u | 76% | -21% | -9% | u
COc1cc(NS(=O)(=O)c2cc(Br)cc3c2N(C(=O)C2CC2)CC3)cc(OC)c1 | u | x | x | 0% | 18µM*
Oc1ccc(C[C@H]2CN([C@@H](Cc3ccccc3)CN3CCCC3CN3C(=S)NC[C@@H]3Cc3ccccc3)C(=S)N2CC2CCCCC2)cc1 (some centres not stated) | -10% | x | x | x | 1%
CCC(=O)NCCn1ccc2ccccc21 | 16% | -14% | -1% | -17% | -21%
C#Cc1cccc(C(=O)NCc2nc(-c3ccccc3NC(=O)C3CCCO3)oc2C)c1 (configuration not stated) | 1% | x | x | x | -7%
CC(OC(=O)C1=Cc2ccccc2OC1)C(=O)NC1CCCC1 (configuration not stated) | -16% | 0.16µM* | -1% | 2% | -12%
O=C(NCc1cccs1)c1nc2c(nnn2Cc2ccccc2Cl)c(=O)[nH]1 | 7.1µM* | -7% | 10% | 3% | u
Cc1cccc(/C=C(\c2nc3ccccc3[nH]2)S(=O)(=O)c2ccccc2)c1 | u | -26% | -6% | -3% | u
C/C=C/C(=O)OCC(=O)Nc1ccc(OC)c(OC)c1 | u | -19% | -2% | 2% | u
CCn1c(-c2ccccc2F)nc2cc(NC(C)=O)cc(C(=O)NCC3CCOCC3)c21 | -13% | x | x | x | i
Cc1ccc(C(=O)Nc2cccc(-c3nc(CNC(=O)c4cccc(C)c4C)c(C)o3)c2)s1 | -24% | x | x | x | u
O=C(O)CCCCCNS(=O)(=O)/C=C/c1ccccc1 | 5% | -13% | 0% | -15% | 10%
COc1ccc(Nc2ncnc3nc[nH]c23)cc1OC | -12% | 13µM* | -2% | u | -7%
CCN1CCN(c2ccc(S(=O)(=O)N3CCCCC3)cc2NC(=O)c2ccc([N+](=O)[O-])o2)CC1 | 10µM* | u | 1% | u | 4µM*
Cc1cnc(SCc2ccccn2)nc1C1CCCN(C(=O)c2ccc3c(c2)OCCO3)C1 (configuration not stated) | -6% | x | x | x | -12%
COc1ccc(CC(=O)Nc2nc(-c3cc(OC)ccc3OC)cs2)cc1 | u | -19% | -7% | 8% | 11µM*
COCc1ccc(CN2CCOc3ccc(C4=CCCCC4)cc3C2)o1 | 1% | x | x | x | -7%
COc1ccc(C)cc1Nc1n[n+](-c2ccccc2)c(-c2c(OC)ccc3ccccc23)s1 | u | 14% | -3% | -4% | 14µM*
O=C(C[C@H]1C[C@H](C(=O)N2CCOCC2)[C@@]2(CCC3CCCC3)c3[nH]c4cc(-c5ccco5)ccc4c3CCN2C1=O)NCCc1ccccn1 | 10µM* | 159% | 0% | x | u
Cc1ccc(NS(=O)(=O)c2cccc(C(=O)NNC(=O)c3cccn3C)c2)c(C)c1 | -19% | 16µM* | 1% | 1% | -28%
C#CC[N+](C)(C)CCCCCCCC | x | 1% | 2% | 0% | x
CCCCOc1ccc(C(=O)NCC(=O)NCCOc2ccccc2)cc1 | 2% | 35µM* | -2% | u | -13%
O=C(Nc1nnc(-c2ccc3c(c2)CCCC3)o1)c1ccccc1 | u | -28% | -20% | -11% | 10µM*
SMILES | Vaccinia Venus | AmpC no deterg | SARS PLpro yeast | AmpC inh detg | Vaccinia mCherry
CCn1c2ccccc2c2cc(NC(=O)COC(=O)c3ccccc3O)ccc21 | 2% | -9% | -1% | -4% | -2%
CC1CCc2nn(CC(=O)NCCN3CCOCC3)cc2C1 (configuration not stated) | 5% | 11µM* | 2% | 0% | -3%
CCCOc1ccc(-c2c(C(=O)N/N=C/c3ccc(OC)cc3)nnn2-c2nonc2N)cc1 | -15% | -32% | 4% | -12% | -23%
Cn1c(-c2ccncc2)nc2cc(C(=O)N[C@H]3CCCCNC3=O)cc(NC(=O)C3CCC3)c21 | -12% | x | x | x | -13%
CCOc1ccc(CCNC(=O)Cc2ccc(NC(=O)N3CCSc4ncccc43)cc2)cc1 | -11% | x | x | 14% | -10%
COc1cc(=O)n2c(c1C(=O)NCc1ccco1)CCN(Cc1ccc3nsnc3c1)CC2 | 0% | x | x | x | -2%
CCCCC(=O)N(C)c1c(CC)nc2c(OCCC)cccn12 | -7% | x | x | x | -7%
O=C1NC(=O)N(Cc2ccco2)C(=O)/C1=C/c1cccn1CCOc1ccccc1Cl | 0% | 13µM* | 23% | -12% | i
O=c1[nH]nc(SCCS(=O)(=O)c2ccc(F)cc2)n1-c1ccccc1 | 2.2µM* | -9% | 0% | 5% | 1.3µM*
CCOC(=O)C1=C(COC(=O)/C=C/c2ccc(OC)cc2)NC(=O)NC1C (configuration not stated) | -27% | -10% | -3% | 0% | u
CCCCNC(=O)C1c2ccccc2OCC(=O)N1Cc1cccnc1 (configuration not stated) | 3% | x | x | x | 6%
Cc1cc(C)c(C#N)c(Sc2nnnn2-c2ccccc2)n1 | -17% | 0.56µM* | 0% | u | i
CCN(CCO)C(=O)c1cnn(-c2ncc3c(n2)-c2ccccc2CCC3)c1C1CC1 | -19% | x | x | x | -18%
CCc1c(C)nc(SCC(=O)Nc2nc(-c3ccc(OC)cc3)cs2)[nH]c1=O | -7% | 14µM* | 0% | 6% | -10%
Cc1cc(C)nc(N/N=C/c2ccccc2OCc2ccccc2)n1 | -22% | -49% | -12% | -5% | -6%
CCCCS(=O)CC(CS(=O)CCCC)OC(=O)c1ccccc1 (configuration not stated) | x | 15% | 2% | -17% | x
COc1cc(OC)cc(C(=O)N[C@H](C(=O)OCC(=O)Nc2ccc(OC)c(OC)c2)C(C)C)c1 | x | 51% | -2% | -11% | x
Cc1[nH]c2ccccc2c1C(=O)C(C)OC(=O)c1ccccc1NCCO (configuration not stated) | x | 28µM* | -5% | u | x
OC1CC2CCC(C1)N2CCCN1c2ccccc2Sc2ccc(Cl)cc21 (configuration not stated) | 11µM* | x | x | x | u
